# Laboratory results taken from PubChem BioAssay (NCI).
# Several values for one entry are separate records, joined by “and”; a condition that tells them apart may be missing. Equal values may be shown once. This is part of a sample that, as a whole, favours compounds with a hit. Of some 83,000 tested, about 20% had one in any assay.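 Plates (96-well) were seeded with cells, treated with compound at one concentration, and incubated for 48 hours before percent growth was determined.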 Activity calls are given as the source filed them. Rule for the calls: active = growth percent below 10; inactive = the rest.
# System: HL-60(TB) leukemia
# Test: NCI-60 one-dose screen, 48 h (100 = growth as untreated, 0 = no growth, -100 = all killed)
# Details: 10 µM unless noted
row,SMILES,growth
1,C[C@H]1[C@H](C)CC[C@]2(CO)CC[C@]3(C)C(=CC[C@@H]4[C@@]5(C)CCCNC(C)(C)[C@@H]5CC[C@]43C)[C@H]12,-55% (active)
2,CN(C)CCCOc1c(Br)cc(/C=C/C(=O)N(C)CCc2cc(Br)c(OCCCN(C)C)c(Br)c2)cc1Br,81.9% (inactive)
3,COc1ccc(/C(C)=C(/c2ccc(OCCCN(C)C)cc2)c2ccc(OC(=O)Cc3ccccc3)cc2)cc1,72% (inactive)
4,COc1ccccc1NC(=O)Cn1cc(CN2CCN(c3ccnc4cc(Cl)ccc34)CC2)nn1,131% (inactive)
5,C#Cc1ccccc1NC(=O)c1sc2nc3c(cc2c1N)CCCCCC3,92.7% (inactive)
6,OCc1nnn(-c2ccccc2)c1CO,89.1% (inactive)
7,Clc1cc2c(c(CSc3nc4ccccc4n4cccc34)c1)OCOC2,84.9% (inactive)
8,CC1=CC(=C(c2ccc(N)cc2)c2ccc(N)cc2)C=CC1=N,-13.5% (active) and 47.8% (inactive)
9,COc1ccc(-c2ccc(NNC(=O)c3ccc(F)cc3)nn2)cc1OC,46.9% (inactive)
10,CSc1nc(N)nc2c1ncn2C,75.8% (inactive)
11,COc1cc(-c2n/c(=C\c3c(O)[nH]c4ccc(Cl)cc34)cc3c2=Nc2ccccc2-3)ccc1F,96.6% (inactive)
12,COc1ccc(OC)c(/C=C2\COc3ccc(O)cc3C2=O)c1,82.2% (inactive)
13,C=C1C(=O)O[C@H]2[C@H]1CC/C(COC(=O)NCCc1ccc(OC)c(OC)c1)=C\CC[C@@]1(C)O[C@@H]21,30.7% (inactive)
14,O=C(O)C1CSC(c2ccccc2)N1 (centres undefined),128% (inactive)
15,COc1cc(-c2nc3cc(Cl)c(Cl)cc3[nH]2)ccc1OCC(=O)N=Nc1c(O)[nH]c2ccc([N+](=O)[O-])cc12,94.9% (inactive)
16,O=C(O)Cc1ccccn1,106% (inactive)
17,CCN(CC)CCCCCCNc1ccnc2cc(Cl)ccc12,103% (inactive)
18,Oc1ccc(CN(Cc2ccc(C(F)(F)F)cc2)Cc2ccc(O)c3ncccc23)c2cccnc12,-11% (active)
19,Cc1ccc(C2=Nc3c(N)ncnc3NC(c3ccc4c(c3)OCO4)C2)cc1 (centres undefined),33.2% (inactive)
20,NCCCCCC(=O)O,114% (inactive) and 92.6% (inactive) and 77.6% (inactive)

row,SMILES,growth
1,N#CSCC(=O)c1ccc(Cl)cc1,73.4% (inactive)
2,CO[C@H]1/C=C/O[C@@]2(C)Oc3c(C)c(O)c4c(O)c(c(/C=N/N5CCN(C)CC5)c(O)c4c3C2=O)NC(=O)/C(C)=C\C=C\C(C)[C@H](O)[C@@H](C)[C@@H](O)[C@@H](C)[C@@H](OC(C)=O)[C@@H]1C (some centres undefined),104% (inactive)
3,Nc1c(C(=O)Nc2ccc(Cl)cc2)cc(-c2nc3ccccc3s2)c(=O)n1NS(=O)(=O)c1ccc(Cl)cc1,100% (inactive)
4,C[C@]12CC[C@@H]3c4ccc(O)cc4C[C@@H](O)[C@H]3[C@@H]1CC[C@@H]2O,101% (inactive)
5,CC(=O)[C@H]1CC[C@H]2[C@@H]3C[C@H](C)C4=CC(=O)CC[C@]4(C)[C@H]3C(=O)C[C@]12C,79.7% (inactive)
6,COc1ccc(C(=O)N2N=C(c3ccc(F)cc3)CC2c2cn(-c3ccccc3)nc2-c2ccccc2)cc1 (centres undefined),32.5% (inactive)
7,O=C(Nc1ccc(OS(=O)(=O)Cc2ccccc2)cc1)C12CC3CC(CC(C3)C1)C2,60.5% (inactive)
8,COc1c(B(O)O)cccc1-c1nc2c(F)cc3[nH]ncc3c2c2c1CCCC2,-28.3% (active)
9,O=C(O)/C=C(\c1nc2ccc([N+](=O)[O-])cc2[nH]1)c1cc(Cl)ccc1O,10.8% (inactive)
10,COc1ccc(Sc2ccc3[nH]c(=O)nc(N)c3c2)cc1,94.9% (inactive)
11,O=C(/C=C\c1ccc(Cl)c(Cl)c1)c1ccccc1,59.3% (inactive) and 99.9% (inactive)
12,O=CC(O)C(O)C(O)CO (centres undefined),130% (inactive) and 91.5% (inactive)
13,CC(C)(C)OC(=O)N1CCCN(CCNc2nccc(-c3c(-c4cccc(O)c4)nc4sccn34)n2)S1(=O)=O,104% (inactive)
14,O=C(N[C@@H]1CCCc2ccccc21)[C@H](CCC(=O)N1CCN(C2CCCCC2)CC1)N1C(=O)[C@@H](N2C(=O)OC[C@@H]2c2ccccc2)[C@H]1/C=C/c1ccccc1,-8.1% (active)
15,COc1cc(C(=O)/C=C/c2c[nH]c3ccccc23)cc(OC)c1OC,-12% (active)
16,N#Cc1ccc(/C=C/C(=O)c2ccccc2)cc1,-15.6% (active) and 17.7% (inactive)
17,O=P(O)(O)OC1C(OP(=O)(O)O)C(OP(=O)(O)O)C(OP(=O)(O)O)C(OP(=O)(O)O)C1OP(=O)(O)O.[Cu+2] (centres undefined),92.6% (inactive)
18,CCN(CC)CCCN1C(=O)c2c(c(C)c3c(oc4cc(O)ccc43)c2C)C1=O,-47.9% (active)
19,CN1CCN(Cc2ccc(NC(=O)c3cncc(C#Cc4cnc(N)c5ccccc45)c3)cc2C(F)(F)F)CC1,-46.3% (active)
